Compound activity: PubChem, The Scripps Research Institute Molecular Screening Center
An excerpt weighted towards active compounds, which were near 3.5% of everything screened.
TEAD-YAP block: TEAD-YAP interaction inhibition; HEK-TIYL cells, TEAD-Gal4/YAP UAS-luciferase luminescence; AID 1259422; actives 1.4% (n = 640,000); inhibition, % at 9.12 µM; in the data active = inhibition above about 32%;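 also: 0% = median of test compound wells and 100% = reference inhibitor wells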
MITF primary: inhibitors of human MITF. O75030. AlphaScreen MITF homodimerization, bead proximity signal. inhibition, % at 2.6 µM. actives 0.91% (n = 650,000); in the data active = inhibition above about 50%;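 also: 0% = vehicle wells with protein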
GPR151 ag: human GPR151 activation | Q8TDV0 | PathHunter beta-arrestin GPR151 cells, luminescence | activation, % at 11.2 µM | actives 1% (n = 650,000) | AID 1508602; in the data active = activation above about 4.9%;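 also: 0% = median of compound wells and 100% = cells with positive control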
FBW7 activator: activators of human E3 ligase FBW7 | AlphaScreen FBW7–phospho-cyclin E peptide binding, activator screen | normalized activity (activation), % at 26.1 µM | actives 0.13% (n = 650,000) | AID 1259310; in the data active = normalized activity above about 1.9%;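 also: purified mutant Fbw7 with reduced substrate affinity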
GPR151 confirm: confirmation of human GPR151 activators; shares compounds with GPR151 ag; 6,700 tested, under 10 active; GPR151 PathHunter beta-arrestin cells, luminescence, 90 min; % of EA-reagent control over plate median; activation, % at 11.2 µM;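 active = mean percent activation across replicates above the confirmation screen cutoff of 4.91%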
GPR119 ag: counter-screen for GPR151 activators: effect on human GPR119; shares compounds with GPR151 ag; GPR119 PathHunter beta-arrestin cells, luminescence, 90 min; 0 = compound-well median, 100 = enzyme-acceptor control; activation, % at 11.2 µM; actives 0.3% (n = 6,700);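 active = mean percent activation in the counterscreen above 29.09%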;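 also: counterscreen on off-target GPR119 to flag nonselective hits from the GPR151 activator screen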
Target sequence (Q8TDV5 whole entry, looked up): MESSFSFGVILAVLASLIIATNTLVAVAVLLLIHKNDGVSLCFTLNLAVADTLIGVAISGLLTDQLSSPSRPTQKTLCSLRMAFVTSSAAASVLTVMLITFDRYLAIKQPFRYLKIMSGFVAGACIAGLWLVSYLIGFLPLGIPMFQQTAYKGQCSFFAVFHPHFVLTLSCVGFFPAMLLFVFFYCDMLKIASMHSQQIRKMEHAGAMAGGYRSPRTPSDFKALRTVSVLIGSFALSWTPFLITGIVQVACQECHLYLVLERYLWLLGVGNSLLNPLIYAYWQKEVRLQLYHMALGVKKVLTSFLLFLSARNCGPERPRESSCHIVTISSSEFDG
* marks the source's active call; other numbers are inactive results; . = no result shown.

SMILES	TEAD-YAP block	MITF primary	GPR151 ag	FBW7 activator	GPR151 confirm	GPR119 ag
O=C(Oc1ccc(OC(=O)c2ccncc2)cc1)c1ccncc1	-8	9	10*	0	-1	-15
CCc1ccc(-n2c(=S)sc3c(=O)n(-c4ccccc4C)c(SCC(=O)Nc4ccc(C)cc4)nc32)cc1	11	-8	0	0	.	.
Cc1ccc(CN(CC(=O)O)S(=O)(=O)c2ccc(Cl)cc2)cc1	-7	-11	1	0	.	.
CCCc1cc(=O)[nH]c(SCC(=O)Nc2cc3c(cc2C(C)=O)OCO3)n1	-4	-7	6.3*	0	0	-4
COc1ccc(CCNC(=O)N2CCN(Cc3nc4ccccc4[nH]3)CC2)cc1	8	9	-1	-1	.	.
COC(=O)c1cccc(N(C)c2nc(C)cc(C)n2)c1	-7	5	0	0	.	.
O=C(C1CCN(S(=O)(=O)c2ccccc2)CC1)N1CCCC2CCCCC21 (stereo not given)	4	11	6.2*	0	1	5
O=C(Nc1ccc(O)c(-c2nc3ccccc3s2)c1)c1ccccc1Oc1ccccc1	-1	-7	1	0	.	.
COc1cc(Nc2nc(NCCN(C(C)C)C(C)C)c3ncn(-c4ccsc4)c3n2)cc(OC)c1OC	9	-3	-1	0	.	.
CCOC(=O)C1C(=O)CC(C)(O)C(C(=O)OCC)C1c1ccc2c(c1)OCO2 (stereo not given)	-3	-2	5.1*	0	-1	-6
N#C/C(=C\c1ccc(F)cc1)C(=O)N1CCOCC1	-34	-8	6.3*	0	1	6
CC1(C)OC2C(C(=O)O)OC(n3cnc4c(N)ncnc43)C2O1 (stereo not given)	7	-19	1	0	.	.
COCc1c(C(=O)N/N=C\c2ccccn2)nnn1-c1nonc1N	2	15	-1	-1	.	.
CNS(=O)(=O)c1cc(O)c2c(S(=O)(=O)O)cc(S(=O)(=O)NC)cc2c1	-5	12	-1	0	.	.
Cc1cccc(C(=O)Nc2ccc(NC(=O)c3ccccc3F)cc2)c1	-7	-5	1	0	.	.
Cc1ccc(CN2C(=O)C3CCCN3c3ccc(C#N)cc32)cc1 (stereo not given)	-4	-3	5.6*	0	1	7
O=C(Nc1ccc(S(=O)(=O)Nc2ncccn2)cc1)C(c1ccccc1)c1ccccc1	-2	21	7.1*	1	1	-7
Cc1cccc(-n2cnc3cc(C(=O)NCc4ccc5c(c4)OCO5)ccc32)c1	5	15	7.0*	0	-1	-7
CCOc1ccc(NC(=O)CN2C(=O)C(CC)SC(CC)C2=O)cc1 (stereo not given)	14	7	5.1*	0	1	8
COC(=O)CCS(=O)(=O)c1ccc(Oc2ccc(S(=O)(=O)CCC(=O)OC)cc2)cc1	14	1	5.7*	0	1	-3
COC(=O)C1=NN(c2ccccc2OC)C2C(=O)N(c3ccc(Cl)cc3)C(=O)C12 (stereo not given)	3	5	1	0	.	.
O=[N+]([O-])c1cccc(-c2csc(Nc3ccc4c(c3)OCO4)n2)c1	-21	26	-1	0	.	.
CCc1nc(SCC(N)=O)c(C#N)cc1C	-5	-5	0	0	.	.
CNC(=O)c1ncccc1Nc1cc(Nc2ccc(C(=O)N(C)C)cc2OC)ncc1C(F)(F)F	-13	-4	0	0	.	.
O=C(CN(Cc1ccccc1)S(=O)(=O)c1cc(Cl)ccc1Cl)N1CCCC1	-2	22	3	0	.	.
SMILES	TEAD-YAP block	MITF primary	GPR151 ag	FBW7 activator	GPR151 confirm	GPR119 ag
O=[N+]([O-])c1ccc(/C=N/NC2=Nc3cccc4cccc2c34)cc1	-27	4	6.3*	0	0	3
COC(=O)c1ccc(C2NC(=S)NC(C)=C2C(=O)c2ccccc2)cc1 (stereo not given)	0	-5	0	0	.	.
CC(=O)Nc1ccc2nc(NC(=O)c3ccc(Cl)cc3Cl)sc2c1	-41	6	1	0	.	.
Cc1ccccc1C(=O)Nc1ccccc1NC(=O)Nc1cccs1	-13	10	12*	0	0	4
FC(F)(F)c1cc2[nH]c(C3COc4ccccc4O3)nc2cc1-c1ccncc1 (stereo not given)	-15	-5	8.0*	0	0	-1
COc1ccc(-c2nc(NCCO)c3ncn(C(C)C)c3n2)cc1	8	5	1	0	.	.
CCOc1cc2[nH]c(=O)n(Cc3cccc(OC)c3)c(=O)c2cc1OCC	5	-3	8.5*	0	0	-8
O=C(Nc1cc(=O)[nH]c(=O)[nH]1)c1cc([N+](=O)[O-])ccc1Cl	-12	25	1	0	.	.
COc1cccc(CNC(=O)c2cc3ccc(-c4cn[nH]c4)cc3n2CCCO)c1	-7	5	5.5*	0	0	8
COc1ccc(Cl)cc1C(=O)Nc1c2c(nn1-c1ccccc1C)CS(=O)(=O)C2	-6	3	-1	0	.	.
Cc1cc(C(=O)NN2CCOCC2)c(C)o1	3	8	7.6*	0	0	7
CS(=O)(=O)N(CC(=O)N1CCN(c2ccc(F)cc2)CC1)c1ccc(Cl)cc1	-2	6	5.6*	0	0	-3
CCOC(=O)c1c(NC(=O)c2cc(=O)c3ccccc3o2)sc2c1CCN(C(C)=O)C2	1	-10	6.0*	0	0	2
O=C(CSc1nnc(COc2ccc(C3CCCCC3)cc2)n1-c1ccccc1)NCc1ccco1	13	23	0	0	.	.
COC(=O)/C(C#N)=C/c1c(OC)[nH]c2ccccc12	5	-2	1	0	.	.
CC(C)N(CCNc1nc(Nc2ccccn2)nc2c1ncn2C1CCCCC1)C(C)C	16	2	6.4*	0	0	-13
Clc1ccc(Sc2ncnc3sc4c(c23)CCCC4)cc1	-5	-1	15*	0	0	-11
O=C(NC1CCN(Cc2ccccc2)CC1)c1ccc(-n2c(=S)[nH]c3ccccc3c2=O)cc1	2	15	-1	0	.	.
COc1ccc(CCNC(=O)C2(NC(=O)Nc3ccccc3)CCCCC2)cc1OC	0	8	1	0	.	.
Cc1ccc(-c2cc(C(F)(F)F)n3ncc(C(=O)Nc4ccc(C)c(C)c4)c3n2)cc1	2	12	-2	0	.	.
O=C(CSCCc1ccccn1)Nc1ccccc1Cl	-13	2	8.0*	0	0	0
COC(=O)c1ccc(C2C3=C(CC(c4ccc(C)cc4)CC3=O)Nc3ccccc3N2C(C)=O)cc1 (stereo not given)	15	17	6.6*	0	0	5
Cc1c(C(=O)C(=O)NC(C)C)c2ccccc2n1C	-2	6	6.3*	0	0	3
CSc1ccccc1C(=O)Nc1ccc2c(c1)CC(=O)N2	6	6	5.3*	0	0	-3
CC(=O)Nc1ccc(-n2c(O)c(C3=c4ccccc4=NC3=O)sc2=S)cc1	0	10	1	0	.	.
